This passage reports AC50 and outcome results from PubChem BioAssay (EPA / NIEHS).

The term AC50 denotes the concentration giving half of the maximal activity seen.

Several values for one entry are separate records, joined by “and”; a condition that tells them apart may be missing. Identical values can stand only once. Inconclusive results are not listed. A structure can be active in one record and inactive in another. Activity calls are given as the source filed them. How the source made its calls: active means hit-call score of the fitted dose curve at least 0.9, where 1 is the maximum; inconclusive means response in the unintended direction; inactive means score below 0.9.

In this assay the target is Estrogen receptor (Homo sapiens) (UniProt P03372). The experiment in a line: ATG_ERa_TRANS: Attagene TRANS-FACTORIAL HepG2 Assay for human Estrogen Receptor alpha (ERa) (AID 2282970). The note with it: HepG2 Attagene TRANS ERa GAL4 reporter, mRNA. The protocol: ATG_TRANS is a cell-based, multiplexed-readout assay that uses HepG2, a human liver cell line, with measurements taken at 24 hours after chemical dosing in a 24-well plate.ATG_ERa_TRANS is one of 30 assay component(s) measured or calculated from the ATG_TRANS assay. It is designed to make measurements of mRNA induction, a form of inducible reporter, as detected with fluorescence intensity signals by Reverse transcription polymerase chain reaction (RT-PCR) and Capillary electrophoresis technology.Data from the assay component ATG_ERa_TRANS was analyzed into 1 assay endpoint. This assay endpoint, ATG_ERa_TRANS, was analyzed in the positive analysis fitting direction relative to DMSO as the negative control and baseline of activity. Using a type of inducible reporter, measures of mRNA for gain-of-signal activity can be used to understand the reporter gene at the transcription factor-level as they relate to the gene ESR1. Furthermore, this assay endpoint can be referred to as a primary readout, because this assay has produced multiple assay endpoints where this one serves a reporter gene function. To generalize the intended target to other relatable targets, this assay endpoint is annotated to the nuclear receptor intended target family, where the subfamily is steroidal.
Sequence of Estrogen receptor (Homo sapiens) (P03372 whole entry, looked up, the tested form may be a part): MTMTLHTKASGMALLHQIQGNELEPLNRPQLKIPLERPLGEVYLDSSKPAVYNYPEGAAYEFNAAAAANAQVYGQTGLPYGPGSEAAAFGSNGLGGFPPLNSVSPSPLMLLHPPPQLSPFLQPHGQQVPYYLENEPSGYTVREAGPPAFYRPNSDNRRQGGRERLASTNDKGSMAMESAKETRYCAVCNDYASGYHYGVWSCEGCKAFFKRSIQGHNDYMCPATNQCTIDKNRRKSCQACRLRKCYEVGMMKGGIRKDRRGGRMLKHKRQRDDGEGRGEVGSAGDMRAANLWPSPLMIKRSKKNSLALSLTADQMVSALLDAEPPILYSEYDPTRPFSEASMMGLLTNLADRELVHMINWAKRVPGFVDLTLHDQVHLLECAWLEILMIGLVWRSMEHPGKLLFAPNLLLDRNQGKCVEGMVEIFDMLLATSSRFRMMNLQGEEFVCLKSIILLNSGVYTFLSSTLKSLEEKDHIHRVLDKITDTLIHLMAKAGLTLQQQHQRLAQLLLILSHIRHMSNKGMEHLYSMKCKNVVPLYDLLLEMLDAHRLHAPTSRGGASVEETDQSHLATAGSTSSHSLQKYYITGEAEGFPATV
Human liver HepG2 cells are transiently transfected with multiple reporter transcription units (MRTUs) in 6-well plates using FuGene 6 reagent (Roche; 3 ml FuGene/1 mg DNA). The MRTU constructs are regulated by a cis-regulating element (promoter). […] A major difference between the CIS and TRANS system is that in CIS activities of endogenous TFs are measured, whereas the TRANS assay evaluates changes in activities of exogenous, chimeric NR-Gal4 proteins. […] At the end of 24 hour incubation, total RNA was isolated using TriZol reagent (Invitrogen). The isolated RNA is then reverse-transcribed using oligo(dT) primer and Mo-MLV reverse transcriptase (Invitrogen) with DNAse I (Ambion) treatment for 30 min. The one-tenth of the produced cDNA was amplified by PCR using Taq DNA polymerase (Invitrogen) and two reporter sequence-specific primers. The PCR products were fluorescently labeled by primer extension with 6-arboxyfluorescein (6-FAM) 5'-labeled reporter sequence-specific primer (2 min at 95 C, 20 s at 68 C and 10 min at 72 C) and these products were digested with 5U of HpaI (New England Biolabs) for 2h at 37 C. […] The raw capillary electrophoresis data was processed using Attagraph software (Attagene).
On to `CCCCCCCCCc1ccc(O)cc1`, for which the AC50 is 5.66 µM (active) [middle of 4 runs].
`Cc1ccccc1O`: the outcome was inactive.
Take `ClC1=C(Cl)[C@]2(Cl)[C@@H]3[C@H]4C[C@H]([C@@H]5O[C@H]45)[C@@H]3[C@@]1(Cl)C2(Cl)Cl`: the compound was classed as inactive.
With `Nn1cnnc1`, the AC50 was 26 µM (active).
`Cc1cc2c3c(c1)C(c1ccccc1)=N[C@@H](NC(=O)c1ccncc1)C(=O)N3CC2`: the outcome was inactive.
Consider `O=C(O)C(F)(F)C(F)(F)C(F)(F)C(F)(F)C(F)(F)C(F)(F)C(F)(F)C(F)(F)C(F)(F)F`, for which the AC50 is 25.4 µM (active) and 22.6 µM (active) and 17.2 µM (active).
Consider `O=S(=O)(O)C(F)(F)C(F)(F)C(F)(F)C(F)(F)C(F)(F)C(F)(F)F`, for which the compound was called inactive and the AC50 is 105 µM (active).
As for `O=C(O)C(F)(F)C(F)(F)C(F)(F)C(F)(F)C(F)(F)C(F)(F)C(F)(F)C(F)(F)F`, the AC50 is 27.8 µM (active) and 71.8 µM (active) and 36.7 µM (active).
The same measure, in the same setting: the result for `ClC1=C(Cl)[C@]2(Cl)[C@@H]3[C@@H]4C[C@@H]([C@H]5O[C@@H]45)[C@@H]3[C@@]1(Cl)C2(Cl)Cl` reads 5.89 µM (active).
For `O=NN(c1ccccc1)c1ccccc1`, the AC50 was 23.6 µM (active).
Consider `Clc1ccc(Cl)cc1`, for which the call was inactive.
In the case of `Cc1ccc(O)c(C)c1`, the outcome was inactive.
Regarding `N#Cc1ccc(N(CC(N)=O)CC(F)(F)F)cc1C(F)(F)F`, the compound was called inactive.
For `C[C@]12CCC(=O)C=C1CC[C@@H]1[C@@H]2CC[C@]2(C)C(=O)CC[C@@H]12`, the AC50 is 65.1 nM (active) and 9.14 nM (active) and 9.25 nM (active).
For `ClC1=C(Cl)[C@]2(Cl)[C@@H]3[C@@H](Cl)[C@H]4O[C@H]4[C@@H]3C1(Cl)C2(Cl)Cl`, the call was inactive.
On to `NS(=O)(=O)C(F)(F)C(F)(F)C(F)(F)C(F)(F)C(F)(F)C(F)(F)C(F)(F)C(F)(F)F`, for which the concentration at half-maximal activity (AC50) is 25.8 µM (active) and 7.34 µM (active) and 5.15 µM (active).
Consider `Sc1ccccc1`, for which the half-maximal activity concentration (AC50) is 27.1 µM (active) and 42.2 µM (active).
Regarding `CCC(C)c1cc([N+](=O)[O-])cc([N+](=O)[O-])c1O` (stereo not given), the half-maximal activity concentration (AC50) is 0.807 µM (active).
As for `CCCCCCOC(=O)c1ccccc1C(=O)OCCCCCC`, the call was inactive.
For `Nc1ccc(-c2ccc(N)cc2)cc1`, the AC50 was 38 µM (active).
On to `CC(c1ccc(O)cc1)(c1ccc(O)cc1)c1ccc(O)cc1`, for which the AC50 is 0.129 µM (active).
As to `Cc1cccc([N+](=O)[O-])c1`, the call was inactive.
Consider `CCOP(=S)(OCC)SCSC(C)(C)C`, for which the AC50 is 19.8 µM (active) and 13.2 µM (active).
Still for that read-out and setting: to `Cc1cc(-c2ccc(N)c(C)c2)ccc1N` belongs 8.74 µM (active) and 6.68 µM (active).
For the compound `ClC(Cl)=C(c1ccc(Cl)cc1)c1ccc(Cl)cc1`, the half-maximal activity concentration (AC50) was 12.2 µM (active) and 4.03 µM (active) and 3.46 µM (active); the compound was called inactive.
As to `c1ccc(-c2ccccc2)cc1`, the call was inactive.
Regarding `COc1ccc(O)c(C(C)(C)C)c1`, the AC50 is 31.5 µM (active).
Regarding `CC1=C2C[C@H]3[C@@H](CC=C4C[C@@H](O)CC[C@@]43C)[C@@H]2CC[C@]12O[C@@H]1C[C@H](C)CN[C@H]1[C@H]2C`, the call was inactive.
With `c1cc2ccc3cccc4ccc(c1)c2c34`, the call was inactive.
Still for that read-out and setting: to `Oc1c(Cl)c(Cl)c(Cl)c(Cl)c1Cl` belongs “inactive”.
For `CC(C)(c1ccccc1)c1ccc(O)cc1`, the AC50 is 277 nM (active) [middle of 4 runs].
Consider `CC(C)C(=O)OCC(C)(C)C(OC(=O)C(C)C)C(C)C` (stereo not given), for which the AC50 is 52.8 µM (active).
For the compound `CCCCCCCCCC[N+](C)(C)CCCCCCCCCC`, the result was inactive.
On to `CC(C)(O)C(=O)Nc1ccc([N+](=O)[O-])c(C(F)(F)F)c1`, for which the call was inactive.
For `Cc1cc(O)ccc1Cl`, the AC50 was 40.4 µM (active).
For `Oc1ccc(Cl)cc1Cl`, the AC50 was 64 µM (active).
Turning to `CCCN(CCC)N=O`, the call was inactive.
Consider `O=C(NC(=O)c1c(F)cccc1F)Nc1cc(Cl)c(OC(F)(F)C(F)F)c(Cl)c1`, for which the call was inactive.
